The values below come from ChEMBL document CHEMBL2218924, “A broad activity screen in support of a chemogenomic map for kinase signalling research and drug discovery” (Biochem J, 2013).

For test [1], the target named is T1, Muscle, skeletal receptor tyrosine-protein kinase (Homo sapiens) (UniProt O15146).
T1 sequence (whole entry): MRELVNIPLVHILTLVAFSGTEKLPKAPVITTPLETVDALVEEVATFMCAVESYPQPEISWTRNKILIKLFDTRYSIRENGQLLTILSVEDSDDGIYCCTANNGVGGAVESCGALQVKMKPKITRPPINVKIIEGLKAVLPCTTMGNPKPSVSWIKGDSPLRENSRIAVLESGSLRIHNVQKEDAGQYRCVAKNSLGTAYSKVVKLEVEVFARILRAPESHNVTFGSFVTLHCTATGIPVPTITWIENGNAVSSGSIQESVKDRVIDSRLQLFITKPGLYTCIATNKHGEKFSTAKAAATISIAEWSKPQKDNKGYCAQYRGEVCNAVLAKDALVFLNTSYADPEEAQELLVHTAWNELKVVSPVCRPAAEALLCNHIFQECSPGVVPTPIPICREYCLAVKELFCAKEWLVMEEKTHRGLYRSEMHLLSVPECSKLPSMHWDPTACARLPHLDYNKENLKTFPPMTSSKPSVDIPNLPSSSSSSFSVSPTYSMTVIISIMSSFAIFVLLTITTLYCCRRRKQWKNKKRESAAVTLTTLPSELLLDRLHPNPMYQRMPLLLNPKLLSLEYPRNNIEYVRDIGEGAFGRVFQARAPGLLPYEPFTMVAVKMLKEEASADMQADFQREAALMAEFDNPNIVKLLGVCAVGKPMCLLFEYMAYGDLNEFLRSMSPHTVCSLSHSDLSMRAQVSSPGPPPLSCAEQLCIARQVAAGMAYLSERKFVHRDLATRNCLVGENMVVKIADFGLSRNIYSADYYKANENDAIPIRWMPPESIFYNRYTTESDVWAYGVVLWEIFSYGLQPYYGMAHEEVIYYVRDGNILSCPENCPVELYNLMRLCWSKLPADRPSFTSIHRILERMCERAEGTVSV
As to conditions: at 1 µM.

Test [2] concerns the target T1, Muscle, skeletal receptor tyrosine-protein kinase (Homo sapiens). As to conditions: at 10 µM.
For test [3], the target named is T2, Serine/threonine-protein kinase Nek11 (Homo sapiens) (UniProt Q8NG66).
T2 sequence (whole entry): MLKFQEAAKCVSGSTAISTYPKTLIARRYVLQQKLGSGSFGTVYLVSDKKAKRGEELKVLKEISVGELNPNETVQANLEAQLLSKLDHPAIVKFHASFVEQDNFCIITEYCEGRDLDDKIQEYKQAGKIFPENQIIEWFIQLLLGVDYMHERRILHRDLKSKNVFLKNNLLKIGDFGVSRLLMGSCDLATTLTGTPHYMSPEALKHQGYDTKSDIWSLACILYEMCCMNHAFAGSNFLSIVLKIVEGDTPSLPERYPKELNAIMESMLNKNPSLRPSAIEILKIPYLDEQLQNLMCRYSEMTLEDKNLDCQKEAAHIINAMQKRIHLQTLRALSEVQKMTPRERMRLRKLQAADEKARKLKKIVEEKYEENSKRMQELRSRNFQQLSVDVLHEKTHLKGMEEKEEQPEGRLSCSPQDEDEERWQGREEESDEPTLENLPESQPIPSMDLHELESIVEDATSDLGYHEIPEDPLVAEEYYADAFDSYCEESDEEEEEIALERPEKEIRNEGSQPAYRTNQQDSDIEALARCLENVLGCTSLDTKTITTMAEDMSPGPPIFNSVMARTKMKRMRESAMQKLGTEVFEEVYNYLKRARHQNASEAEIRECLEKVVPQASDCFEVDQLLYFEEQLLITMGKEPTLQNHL
To be noted: at 1 µM.

The target in test [4] is T2, Serine/threonine-protein kinase Nek11 (Homo sapiens). As to conditions: at 10 µM.
The target in test [5] is T3, Serine/threonine-protein kinase Nek2 (Homo sapiens) (UniProt P51955).
T3 sequence (whole entry): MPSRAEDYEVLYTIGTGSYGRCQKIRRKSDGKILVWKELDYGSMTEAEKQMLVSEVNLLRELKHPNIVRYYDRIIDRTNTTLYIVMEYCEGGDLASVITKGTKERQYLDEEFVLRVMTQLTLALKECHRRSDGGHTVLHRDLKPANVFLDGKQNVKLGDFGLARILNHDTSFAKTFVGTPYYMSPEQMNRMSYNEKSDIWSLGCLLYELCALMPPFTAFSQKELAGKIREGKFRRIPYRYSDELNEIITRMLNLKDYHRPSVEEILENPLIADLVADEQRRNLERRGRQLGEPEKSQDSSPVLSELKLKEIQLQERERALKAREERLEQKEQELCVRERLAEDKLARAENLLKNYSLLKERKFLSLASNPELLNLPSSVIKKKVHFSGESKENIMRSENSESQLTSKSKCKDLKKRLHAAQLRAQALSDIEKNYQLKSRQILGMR
To be noted: at 1 µM.

The target in test [6] is T3, Serine/threonine-protein kinase Nek2 (Homo sapiens). As to conditions: at 10 µM.
The target in test [7] is T4, Serine/threonine-protein kinase Nek3 (Homo sapiens) (UniProt P51956).
T4 sequence (whole entry): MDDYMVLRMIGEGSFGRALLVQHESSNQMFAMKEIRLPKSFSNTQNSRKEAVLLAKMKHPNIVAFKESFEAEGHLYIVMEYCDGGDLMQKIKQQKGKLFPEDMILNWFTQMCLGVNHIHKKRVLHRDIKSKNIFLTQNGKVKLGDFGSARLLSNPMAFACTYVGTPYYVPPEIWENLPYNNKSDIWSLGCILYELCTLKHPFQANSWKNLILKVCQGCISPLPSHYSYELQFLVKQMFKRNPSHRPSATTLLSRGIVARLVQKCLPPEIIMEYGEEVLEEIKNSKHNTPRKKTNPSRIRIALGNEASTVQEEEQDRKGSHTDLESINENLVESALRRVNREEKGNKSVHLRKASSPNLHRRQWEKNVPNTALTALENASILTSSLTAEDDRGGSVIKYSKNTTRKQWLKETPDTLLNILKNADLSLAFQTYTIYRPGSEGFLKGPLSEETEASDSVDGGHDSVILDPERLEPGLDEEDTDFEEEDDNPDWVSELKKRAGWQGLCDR
As to conditions: at 10 µM.

The target in test [8] is Serine/threonine-protein kinase tousled-like 2 (Homo sapiens) (UniProt Q86UE8). As to conditions: at 1 µM.
Chain of Serine/threonine-protein kinase tousled-like 2 (Homo sapiens) (Q86UE8 whole entry, looked up): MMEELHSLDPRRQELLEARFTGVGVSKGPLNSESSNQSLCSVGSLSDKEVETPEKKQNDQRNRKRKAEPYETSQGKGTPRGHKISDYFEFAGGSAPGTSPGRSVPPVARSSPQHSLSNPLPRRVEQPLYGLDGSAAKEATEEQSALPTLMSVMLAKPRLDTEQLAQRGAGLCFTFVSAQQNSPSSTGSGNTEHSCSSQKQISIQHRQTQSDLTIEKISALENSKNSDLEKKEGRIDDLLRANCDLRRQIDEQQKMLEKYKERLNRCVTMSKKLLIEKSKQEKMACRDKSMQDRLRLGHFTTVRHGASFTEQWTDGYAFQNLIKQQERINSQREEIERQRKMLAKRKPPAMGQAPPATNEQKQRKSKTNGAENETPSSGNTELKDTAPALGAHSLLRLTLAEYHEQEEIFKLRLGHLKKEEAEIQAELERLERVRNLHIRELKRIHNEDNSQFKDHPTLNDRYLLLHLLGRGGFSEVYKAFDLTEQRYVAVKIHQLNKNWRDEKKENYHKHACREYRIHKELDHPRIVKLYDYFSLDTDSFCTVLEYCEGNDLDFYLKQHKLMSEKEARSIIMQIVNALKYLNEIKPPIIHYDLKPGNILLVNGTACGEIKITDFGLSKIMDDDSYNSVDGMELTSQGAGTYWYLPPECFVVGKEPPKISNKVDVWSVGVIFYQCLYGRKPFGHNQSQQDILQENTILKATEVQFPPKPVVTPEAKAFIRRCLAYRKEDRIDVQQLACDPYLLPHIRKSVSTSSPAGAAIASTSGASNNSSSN
For test [9] the target is unchanged. As to conditions: at 10 µM.
Test [10] has as its target T5, Testis-specific serine/threonine-protein kinase 1 (Homo sapiens) (UniProt Q9BXA7).
T5 sequence (whole entry): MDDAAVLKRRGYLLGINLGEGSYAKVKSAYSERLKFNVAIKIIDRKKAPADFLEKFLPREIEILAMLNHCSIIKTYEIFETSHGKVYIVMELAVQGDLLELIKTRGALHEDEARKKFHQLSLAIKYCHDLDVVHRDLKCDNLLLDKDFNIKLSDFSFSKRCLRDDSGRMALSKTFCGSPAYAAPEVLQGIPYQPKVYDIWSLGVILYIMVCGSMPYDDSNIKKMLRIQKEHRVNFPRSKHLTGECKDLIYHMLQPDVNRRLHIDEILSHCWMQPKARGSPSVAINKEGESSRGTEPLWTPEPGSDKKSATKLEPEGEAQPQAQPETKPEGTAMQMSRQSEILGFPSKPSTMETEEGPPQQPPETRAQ
As to conditions: at 1 µM.

Test [11] addresses T5, Testis-specific serine/threonine-protein kinase 1 (Homo sapiens). To be noted: at 10 µM.
Test [12] deals with T6, Testis-specific serine/threonine-protein kinase 2 (Homo sapiens) (UniProt Q96PF2).
T6 sequence (whole entry): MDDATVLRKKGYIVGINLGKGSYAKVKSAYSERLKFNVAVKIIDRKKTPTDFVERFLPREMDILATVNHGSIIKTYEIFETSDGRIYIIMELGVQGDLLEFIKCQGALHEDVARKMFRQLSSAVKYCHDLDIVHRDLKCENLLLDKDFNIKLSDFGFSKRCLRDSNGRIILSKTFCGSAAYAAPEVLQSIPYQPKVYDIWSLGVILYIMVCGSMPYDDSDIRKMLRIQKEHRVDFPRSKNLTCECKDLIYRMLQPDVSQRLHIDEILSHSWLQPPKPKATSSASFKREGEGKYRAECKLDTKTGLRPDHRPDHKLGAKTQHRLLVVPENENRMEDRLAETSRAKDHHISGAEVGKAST
As to conditions: at 10 µM.

Test [13] deals with T7, Tyrosine-protein kinase Tec (Homo sapiens) (UniProt P42680).
T7 sequence (whole entry): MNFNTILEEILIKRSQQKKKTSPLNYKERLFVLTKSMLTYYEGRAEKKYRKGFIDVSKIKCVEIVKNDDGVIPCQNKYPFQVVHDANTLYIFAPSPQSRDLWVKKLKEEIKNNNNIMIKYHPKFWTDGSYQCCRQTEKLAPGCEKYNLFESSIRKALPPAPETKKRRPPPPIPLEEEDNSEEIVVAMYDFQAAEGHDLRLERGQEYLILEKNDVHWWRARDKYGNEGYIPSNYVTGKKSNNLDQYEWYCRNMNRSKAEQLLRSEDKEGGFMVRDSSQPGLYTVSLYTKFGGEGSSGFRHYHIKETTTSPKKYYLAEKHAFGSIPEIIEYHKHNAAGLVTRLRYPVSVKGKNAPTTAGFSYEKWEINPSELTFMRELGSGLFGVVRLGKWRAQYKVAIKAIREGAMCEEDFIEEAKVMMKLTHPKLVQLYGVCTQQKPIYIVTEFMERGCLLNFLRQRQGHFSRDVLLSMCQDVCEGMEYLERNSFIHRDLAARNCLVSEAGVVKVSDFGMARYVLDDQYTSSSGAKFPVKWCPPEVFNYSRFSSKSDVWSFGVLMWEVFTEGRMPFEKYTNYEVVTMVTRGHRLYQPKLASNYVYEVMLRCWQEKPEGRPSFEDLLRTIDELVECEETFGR
As to conditions: at 1 µM.

Test [14] concerns the target T7, Tyrosine-protein kinase Tec (Homo sapiens). To be noted: at 10 µM.
Test [15] concerns the target Angiopoietin-1 receptor (Homo sapiens) (UniProt Q02763). As to conditions: at 1 µM.
For test [16] the target is unchanged. To be noted: at 10 µM.
Test [17] concerns the target High affinity nerve growth factor receptor (Homo sapiens) (UniProt P04629). To be noted: at 1 µM.
Test [18] shares this target. To be noted: at 10 µM.
Test [19] addresses BDNF/NT-3 growth factors receptor (Homo sapiens) (UniProt Q16620). As to conditions: at 1 µM.
The target of test [20] is T4, Serine/threonine-protein kinase Nek3 (Homo sapiens). As to conditions: at 1 µM.

Chain of High affinity nerve growth factor receptor (Homo sapiens) (P04629 33-796 limits assumed): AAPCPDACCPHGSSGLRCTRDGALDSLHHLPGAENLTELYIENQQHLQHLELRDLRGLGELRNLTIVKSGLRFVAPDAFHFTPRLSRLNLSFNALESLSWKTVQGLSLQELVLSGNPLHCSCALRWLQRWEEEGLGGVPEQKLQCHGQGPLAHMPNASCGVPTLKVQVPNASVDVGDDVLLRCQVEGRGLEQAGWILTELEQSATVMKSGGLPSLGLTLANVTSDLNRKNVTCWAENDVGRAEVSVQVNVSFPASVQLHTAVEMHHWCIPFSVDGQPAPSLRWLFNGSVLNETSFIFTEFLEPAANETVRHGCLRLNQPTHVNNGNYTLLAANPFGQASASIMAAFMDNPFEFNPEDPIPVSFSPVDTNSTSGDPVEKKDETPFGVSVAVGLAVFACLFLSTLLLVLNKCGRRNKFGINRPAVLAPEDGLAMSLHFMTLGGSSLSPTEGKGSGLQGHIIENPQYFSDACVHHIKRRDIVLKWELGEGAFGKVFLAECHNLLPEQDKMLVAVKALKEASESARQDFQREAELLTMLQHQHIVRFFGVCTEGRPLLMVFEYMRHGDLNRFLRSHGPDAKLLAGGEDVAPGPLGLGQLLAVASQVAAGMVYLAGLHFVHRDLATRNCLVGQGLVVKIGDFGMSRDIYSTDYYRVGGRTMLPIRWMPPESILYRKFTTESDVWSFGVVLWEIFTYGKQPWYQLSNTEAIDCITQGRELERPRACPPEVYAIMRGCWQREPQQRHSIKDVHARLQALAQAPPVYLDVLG
Chain of Angiopoietin-1 receptor (Homo sapiens) (Q02763 whole entry): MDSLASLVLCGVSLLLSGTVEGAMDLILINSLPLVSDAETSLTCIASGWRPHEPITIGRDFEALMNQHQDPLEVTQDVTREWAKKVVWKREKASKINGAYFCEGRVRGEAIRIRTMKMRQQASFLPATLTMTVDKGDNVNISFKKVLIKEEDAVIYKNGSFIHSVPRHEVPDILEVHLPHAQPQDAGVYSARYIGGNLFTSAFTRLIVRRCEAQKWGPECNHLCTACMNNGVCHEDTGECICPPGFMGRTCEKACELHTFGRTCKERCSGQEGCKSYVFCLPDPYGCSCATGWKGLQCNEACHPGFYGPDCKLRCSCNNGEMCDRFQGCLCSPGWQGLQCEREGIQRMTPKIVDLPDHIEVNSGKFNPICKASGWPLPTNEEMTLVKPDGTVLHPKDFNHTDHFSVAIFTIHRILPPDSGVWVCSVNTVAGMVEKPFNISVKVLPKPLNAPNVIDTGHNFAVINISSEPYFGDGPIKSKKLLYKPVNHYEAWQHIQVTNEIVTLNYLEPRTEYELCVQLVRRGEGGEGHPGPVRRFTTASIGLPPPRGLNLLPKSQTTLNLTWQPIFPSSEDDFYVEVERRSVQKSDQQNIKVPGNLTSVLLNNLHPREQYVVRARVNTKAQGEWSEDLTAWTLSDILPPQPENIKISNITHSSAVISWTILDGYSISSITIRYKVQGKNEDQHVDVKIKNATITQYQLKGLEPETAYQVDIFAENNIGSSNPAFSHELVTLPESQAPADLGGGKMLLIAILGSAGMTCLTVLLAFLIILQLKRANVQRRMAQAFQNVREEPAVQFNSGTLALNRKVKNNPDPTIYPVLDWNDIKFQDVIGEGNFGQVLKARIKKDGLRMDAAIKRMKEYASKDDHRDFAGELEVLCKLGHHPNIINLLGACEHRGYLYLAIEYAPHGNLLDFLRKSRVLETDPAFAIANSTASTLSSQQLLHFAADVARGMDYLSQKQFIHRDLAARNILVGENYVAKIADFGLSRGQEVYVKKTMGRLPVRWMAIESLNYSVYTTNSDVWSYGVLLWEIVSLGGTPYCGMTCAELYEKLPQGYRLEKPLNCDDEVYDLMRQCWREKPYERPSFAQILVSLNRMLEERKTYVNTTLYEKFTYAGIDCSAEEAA
Chain of BDNF/NT-3 growth factors receptor (Homo sapiens) (Q16620 32-822 limits assumed): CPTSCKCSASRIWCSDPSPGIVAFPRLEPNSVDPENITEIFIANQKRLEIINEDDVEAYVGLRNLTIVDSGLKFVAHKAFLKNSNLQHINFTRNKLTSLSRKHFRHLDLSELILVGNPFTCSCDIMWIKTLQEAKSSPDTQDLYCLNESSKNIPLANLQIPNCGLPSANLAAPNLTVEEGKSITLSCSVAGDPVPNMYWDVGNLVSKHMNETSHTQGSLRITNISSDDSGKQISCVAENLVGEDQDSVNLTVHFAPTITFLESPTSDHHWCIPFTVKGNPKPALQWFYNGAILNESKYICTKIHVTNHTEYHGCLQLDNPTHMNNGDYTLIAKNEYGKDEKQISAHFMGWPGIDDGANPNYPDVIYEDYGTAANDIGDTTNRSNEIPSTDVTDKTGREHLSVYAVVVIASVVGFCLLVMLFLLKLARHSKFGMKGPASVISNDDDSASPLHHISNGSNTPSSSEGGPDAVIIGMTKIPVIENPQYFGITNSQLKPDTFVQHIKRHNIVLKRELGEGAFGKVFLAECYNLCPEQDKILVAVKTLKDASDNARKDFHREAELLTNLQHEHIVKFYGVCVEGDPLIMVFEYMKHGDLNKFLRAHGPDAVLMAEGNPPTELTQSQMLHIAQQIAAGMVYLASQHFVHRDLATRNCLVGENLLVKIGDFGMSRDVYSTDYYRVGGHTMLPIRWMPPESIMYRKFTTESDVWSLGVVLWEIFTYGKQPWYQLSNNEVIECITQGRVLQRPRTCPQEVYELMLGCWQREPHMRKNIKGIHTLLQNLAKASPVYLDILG

Consider `COc1cc2nccc(Oc3ccc(NC(=S)NC(=O)c4ccccc4C)cc3)c2cc1OC`, for which the residual activity in test [1] is 81%; in [2] it was 56%; in test [3], 99%; in test [4], 87%; in test [5], 78%; in [6], 82%. The residual activity in test [7] stood at 60%; in [8], 101%; in test [9], 85%; in [10], 93%; in [11] it was 76%; in test [12], 81%. Further, the residual activity in test [13] is 79%; in [14], 36%; in test [15] it was 33%; in test [16], 13%; in test [17], 44%; in test [18], -1%. Also, the residual activity in [19] was 54%.

As to `O=C(c1cc2cc(O)ccc2[nH]1)c1cc2cc(O)ccc2[nH]1`, the residual activity in test [1] was 43%; in test [2], 4%; in [3] it was 54%; in test [4], 38%; in test [5] it was 77%; in [6], 73%. For the same compound, the residual activity turned out to be 111% in [20]; 72% in [7]; 81% in test [8]; 32% in test [9]; 56% in [11]; 65% in test [12]. Besides, the residual activity in test [13] was 58%; in test [14] it was 21%; in test [15], 67%; in test [16], 75%; in test [17], 13%; in [18], 1%. Also, the residual activity in test [19] was found to be 56%.

For the compound `CCN(CC)CCNC(=O)c1c(C)[nH]c(/C=C2\C(=O)Nc3ccc(Cl)cc32)c1C`, the residual activity is 3% in [1]; 0% in test [2]; 80% in [3]; 31% in test [4]; 67% in [5]; 18% in test [6]. The residual activity in test [8] was found to be 69%; in [9], 14%; in [10], 8%; in test [11], 0%; in test [12], 26%; in test [13], 78%. Moreover, the residual activity in [14] is 29%; in test [15] it was 56%; in test [16], 19%; in test [17], -1%; in test [18] it was 0%; in [19], 40%.

Consider `COc1ccc(Cl)cc1NC(=O)Nc1cc(C)nc2ccccc12`, for which the residual activity in [1] was 97%; in test [2], 71%; in test [3], 79%; in [4], 93%; in test [5], 78%; in test [6], 86%. Also, the residual activity is 97% in test [8]; 95% in test [9]; 95% in [10]; 87% in test [11]; 88% in [12]; 93% in test [13]. Besides, the residual activity turned out to be 55% in test [14], 100% in [17] and 60% in test [18].

Consider `COc1ccc2c(c1)c(C1=C(c3c[nH]c4ccccc34)C(=O)NC1=O)cn2CCCN(C)C`, for which the residual activity in test [1] is 96%; in test [2] it was 65%; in test [3], 50%; in test [4], 48%; in test [5], 76%; in test [8], 21%. Besides, the residual activity stood at 2% in test [9]; 63% in [14]; 99% in test [15]; 36% in test [16]; 72% in [17]; 35% in [18]. Further, in [19], the residual activity was determined as 77%.

For the compound `Cn1c2ccccc2c2c3c(c4c5ccccc5n(CCC#N)c4c21)CNC3=O`, the residual activity in test [1] is 32%; in test [2], 37%; in test [3], 49%; in [4], 60%; in test [5] it was 76%; in [6], 82%. The residual activity in [20] stood at 100%; in test [10] it was 12%; in [11] it was 10%; in test [12] it was 40%; in [13], 4%; in test [14], 9%. Besides, the figures for the residual activity in [17], in [18] and in test [19] were 0%, -1% and 44%, respectively.

As usually defined, the residual activity is the signal under treatment as a percentage of the control signal.
